# In the library only some 2.2% were active in any assay of this set; here they are far more common.
# HTR2A ag – activates the mouse 5-HT2A serotonin receptor; CHO-K1 mHTR2A beta-arrestin complementation, luminescence; percent of 30 µM serotonin response; activation, % at 7.6 µM; actives 0.66% (n = 360,000);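 active = activation above a run cutoff, the mean activation of all tested compounds plus 3 SD, cut at about 14% in these data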;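 note: 0% = plate median of compound wells and 100% = 30 µM serotonin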
# VLA-4 inh – inhibition in a human VLA-4 binding assay. P13612. VLA-4 expressing cells, ligand binding flow cytometry. inhibition, % (about 7 µM as worked out from the volumes in the protocol). actives 0.2% (n = 330,000). AID 2557; in the data active = inhibition above about 50%
# V-ATPase pH – alters yeast V-ATPase proton transport | response, % at 10 µM | S. cerevisiae, pHLuorin cytosolic pH fluorescence | AID 504577 | actives 0.37% (n = 350,000); in the data active = response mostly above about 7.3%, no sharp cut-off; inactive = mostly below about 5.4%; note: actives read high
# JMJD2C inh – human JMJD2C demethylase inhibition; AID 2099; GST-JMJD2C(1-420) H3K9me3 demethylation, DELFIA europium; inhibition, % at 2.35 µM; actives 0.069% (n = 330,000); Q9H3R0;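 active = more than half of a compound's replicate wells show inhibition beyond 50%, single wells judged on their own value; inconclusive = some, but no more than half, of replicates pass 50% inhibition; inactive = no replicate passes 50% inhibition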;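 note: signal counts dimethyl H3K9 product captured on neutravidin plate; 0% = median of DMSO wells and 100% = 0.3 times that DMSO median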
# Granule exo inh – lytic granule exocytosis inhibition. TALL-104 LAMP-1 surface exposure, flow cytometry; cells stimulated with thapsigargin and PMA. inhibition, % at 10 µM. actives 0.66% (n = 360,000);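 active = inhibition above about 55%, limit read from the data; inconclusive = no clear call, values can overlap the other calls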
# MEX-5 binding – C. elegans MEX-5 TCR-2 RNA binding activity; MEX-5/FITC-TCR2 RNA binding, fluorescence polarization; active compounds read low; activity score (negative = inhibition of binding), % at 10 µM; actives 0.38% (n = 300,000); AID 1832;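 active = inhibition past about -25% in most replicates, and total fluorescence under double the plate's negative control median, limit read from the data; inconclusive = replicates evenly split on the limit, or fluorescence at least double controls; inactive = too little inhibition in most replicates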;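 note: 0% = DMSO and -100% = 5 µM competing unlabeled TCR2 RNA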
# Granule exo CP1 – lytic granule exocytosis inhibition | shares compounds with Granule exo inh | TALL-104 cells, LAMP-1 externalization, flow cytometry; stimulated with PMA plus thapsigargin | inhibition, % at 10 µM | actives 11% (n = 1,500) | AID 651954; in the data active = inhibition above about 60%;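 note: 0% = stimulated vehicle wells and 100% = unstimulated wells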
# * hit, by the source's call; ? = inconclusive; . = not tested or not shown.
SMILES,HTR2A ag,VLA-4 inh,V-ATPase pH,JMJD2C inh,Granule exo inh,MEX-5 binding,Granule exo CP1
COc1ccccc1NC(=O)c1cc2c(s1)-c1ccccc1S(=O)(=O)C2,-0.9,1.8,-1.4,10.0,1.3,-0.9,.
CCOC(=O)C1=C(CS(=O)(=O)c2ccccc2)NC(=O)NC1c1ccc(OC)c(OC)c1 (stereo not given),2.1,14.1,0.4,-4.7,-7.5,3.4,.
CCN(CC(=O)Nc1c(F)cccc1F)C(=O)C1=COCCO1,0.6,-1.9,2.0,3.3,-2.2,-1.7,.
C1=NN(c2ccccc2)C=NN1c1ccccc1,-4.4,.,1.0,.,-2.9,.,.
CNC(=O)CSc1cnc2ccccc2n1,-1.5,0.7,-1.1,20.6,3.4,-10.2,.
CCOc1ccc2nc(N(CCCN(C)C)C(=O)c3ccc(S(=O)(=O)N4CCc5ccccc5C4)cc3)sc2c1,-8.4,-4.6,2.3,-9.0,67.7*,-3.1,83.5*
O=C(CSc1nnc(-c2ccncc2)o1)Nc1cccc(F)c1,-28.9,4.8,-1.8,-2.6,4.2,0.2,.
N#C/C(=N/Nc1ccc(OC(F)(F)F)cc1)C(N)=S,-2.9,-12.4,0.4,-7.9,11.9,-1.7,.
CC(C)(CNc1ccc([N+](=O)[O-])cc1Cl)N1CCOCC1,3.1,4.4,-63.3,3.0,-4.0,-0.3,.
COc1ccc(CCN2CCCC(CN(C)Cc3cccc(OC)c3)C2)cc1 (stereo not given),-6.3,-6.4,-0.2,-1.9,56.2*,0.3,-14.4
Cc1cccc(CN2CCc3c([nH]c4ccccc34)C2CC(C)C)n1 (stereo not given),-4.6,-3.2,0.5,-2.8,63.3*,-0.3,-3.0
CCOc1ccc(N(CC(=O)NCCOc2ccc(C)cc2)S(=O)(=O)c2ccccc2)cc1,1.1,13.4,-3.7,1.6,-0.3,3.3,.
COC(=O)N1CCCCC1c1cc(C(=O)NCc2ccccc2)no1 (stereo not given),-0.5,.,.,.,-4.5,.,.
O=C(NCC1CCCCC1)c1cccc(-c2ccc(O)cc2)c1,-11.2,1.9,1.2,-3.4,58.6*,-0.6,-3.9
COc1ccc(N(CC(=O)NCCOc2ccccc2)S(=O)(=O)c2ccc(C)cc2)cc1,-12.6,7.3,-2.5,-39.8,78.2*,0.8,-11.6
CCCCCCn1c(COc2ccccc2F)nnc1SCC(=O)N1c2ccccc2NC(=O)C1(C)C,-17.8,18.6,3.1,-8.7,75.0*,5.0,-8.7
COc1cccc(-c2nc(NC(C)(C)C)c3ccccc3n2)c1O,10.9,7.7,-2.0,1.3,56.4*,-0.3,-10.5
O=C(Nc1nc(-c2ccco2)cs1)c1ccccc1,7.1,-17.2,1.6,4.0,70.9*,0.6,-12.5
COc1ccc(NC(=O)N2CC(C)OC(C)C2)cc1OC (stereo not given),-1.6,3.5,-4.1,3.7,3.7,-0.3,.
Cc1cc(NC(=O)CCN2CCN(C/C=C/c3ccccc3)CC2)ccc1Br,-2.1,0.0,-2.7,-5.7,60.4*,-0.2,-1.1
O[C@@H]1CN(C2CCCCC2)CC[C@H]1N1CCN(CCc2ccccc2)CC1,-2.3,7.7,-0.6,2.9,41.4,-1.0,.
COc1ccccc1C1CCN(Cc2cccc3ccccc23)CC1,-7.6,-0.6,2.2,29.4,59.7*,-0.2,-3.3
CSc1ccccc1C(=O)N1CCc2ccc(NC(=O)c3ccccn3)cc2C1,-4.8,.,0.5,.,1.1,.,.
Cc1cccn2c(=O)c3cc(C(=O)NCCc4ccccc4)c(=N)n(Cc4ccco4)c3nc12,-4.5,-5.6,-4.2,33.6,77.6*,1.5,41.9
O=C(c1cc(S(=O)(=O)N2CCOCC2)c(Cl)cc1Cl)N1CCN(S(=O)(=O)c2cccc(F)c2)CC1,7.3,16.8,-3.2,6.5,55.5*,.,-5.1
SMILES,HTR2A ag,VLA-4 inh,V-ATPase pH,JMJD2C inh,Granule exo inh,MEX-5 binding,Granule exo CP1
COc1ccc(NC(=O)c2ccccc2NC(=O)COc2ccccc2)cc1,5.7,24.8,0.4,-5.1,-1.6,0.4,.
CCOC(=O)C1(CCOc2ccccc2)CCN(Cc2ccc(O)c(OC)c2)CC1,-6.0,-0.5,0.5,-16.5,69.9*,1.9,-10.2
CNC(C)C(=O)NC(C(=O)NC(C)C(=O)NNc1ccccc1)C(C)C (stereo not given),0.6,.,.,.,3.5,.,.
CC(C)C(NC(=O)c1cccc(S(=O)(=O)N2CCOCC2)c1)C(=O)NCc1ccc(Cl)cc1 (stereo not given),0.8,-4.5,1.6,.,-6.5,.,.
O=C(NCc1ccccn1)c1ccc(Cl)c(S(=O)(=O)N2CCOCC2)c1,-1.4,-23.8,2.1,-1.2,8.9,1.3,.
CCOC(=O)C1(CCOC)CCN(Cc2cccc(OCc3ccccc3)c2)CC1,-8.6,-0.5,0.8,-23.1,-4.5,-0.9,.
COc1ccc(OC)c(Nc2cc(C)nc3ccc(C)cc23)c1,-2.5,8.5,-1.5,0.0,55.9*,0.0,-11.7
Cc1c(C(=O)N(Cc2ccc(Cl)cc2)C2CCS(=O)(=O)C2)oc2ccccc12 (stereo not given),13.8,4.9,-6.2,-7.4,73.6*,-0.2,-12.3
COCCCC1CCN(C(=O)CCc2nnc(CCCCc3ccccc3)o2)CC1,-1.0,-14.2,-0.6,-6.8,-0.7,-1.2,.
COc1ccc(CCN2CCCC(CN(C)Cc3cc(OC)ccc3OC)C2)cc1 (stereo not given),-3.4,11.7,6.5,2.8,71.8*,0.5,-13.6
O=C1CSC(=S)N1,-1.2,2.1,-2.7,2.0,0.4,-0.9,.
COc1ccc(NC(=O)c2cc([N+](=O)[O-])ccc2N2CCCCC2)cc1,-8.5,20.5,5.2,-6.2,68.4*,-1.3,-13.1
Cc1cccn2c(=O)c3cc(C(=O)NCCc4ccccc4)sc3nc12,-4.2,-1.0,1.6,-8.7,92.1*,0.0,-3.6
Cc1c(C)n(-c2ccccc2)c2ncnc(NCCN(C)C)c12,-7.0,10.2,0.3,0.2,65.3*,-2.2,-10.2
CC[C@@H]1C=C(C(=O)O)[C@H](c2ccc(F)cc2)N1S(=O)(=O)c1ccc(C)cc1,-0.5,24.8,-1.4,5.8,-1.6,.,.
CCOC(=O)C1CCCN(S(=O)(=O)c2ccc3c(c2)N(C(C)=O)CCO3)C1 (stereo not given),5.7,20.7,2.6,2.2,-6.8,2.7,.
Cc1nnc(NC(=O)CN2CCN(Cc3ccc(F)cc3Cl)CC2)s1,-1.4,14.3,-1.8,-17.5,-9.0,2.5,.
O=S(=O)(c1cc(O)ccc1O)c1cccc2c(S(=O)(=O)c3cc(O)ccc3O)cccc12,4.9,29.6,1.7,2.8,-0.4,-3.5,.
COc1ccc(CCNCc2ccc(OCc3ccccc3)cc2)cc1,-6.8,10.6,-0.1,-6.2,85.2*,-0.2,57.3

# Source: PubChem BioAssay (several laboratories)
